Results on 29 molecules are retold here after PubChem BioAssay AID977607 (Broad Institute, 2014).

The campaign covered roughly 1,500 compounds. About 460 (31%) were called active. Another 1% or so got no clear call; they are omitted.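 The calls were made as follows: active = curve reaches 40% activation over neutral controls at an AC40 no higher than the top valid tested concentration; inconclusive = no clear call, values can overlap the other calls; inactive = signal moving opposite to the expected increase, and the rest.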 Only a sample is shown. Results with a measured potency or affinity are listed apart.

The nature of this experiment: activators of glucose-dependent insulin secretion, dose response, cell-based, INS-1E, Gaussia luciferase, luminescence, cherry-pick, set 2 (AID 977607).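 Also: 0% = median of the plate neutral control wells.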 The conditions noted are these: INS-1E GLuc insulin secretion reporter, 2-3 h, hits give high values; at 35 µM, 100% = signal doubled over neutral wells unless noted.
Regarding `CCCCNC(=O)C1(C)CCN1C(=O)c1cc2ccccc2s1` (centres undefined), the max activation was -22.6% [at 3.8 µM, 100% = signal doubled over neutral wells] (inactive). The same measure for `Cc1noc(C)c1S(=O)(=O)NC(=O)C1(C)CCN1C(=O)C1(c2ccc(Cl)cc2)CCC1` (centres undefined): -18.9% [at 0.135 µM, 100% = signal doubled over neutral wells] (inactive); for `CC1(C(=O)N2CCCCC2)CCN1C(=O)C1(c2ccccc2)CC1` (centres undefined): -16.5% [at 0.046 µM, 100% = signal doubled over neutral wells] (inactive); for `CCSc1ncnc2c(C#N)c3n(c12)CCCCC3`: -11.2% [at 0.005 µM, 100% = signal doubled over neutral wells] (inactive).

For `Cc1cc(=O)[nH]c2c1c(C)nn2C1CCCC1`, the max activation was -15.7% [at 1.2 µM, 100% = signal doubled over neutral wells] (inactive). With `CCCCOc1ccc(-c2nnn(CC(=O)c3c[nH]c4ccccc34)n2)cc1` the figure was -22.5% (inactive); with `CCN1CCN(c2ccc(S(=O)(=O)N3CCCCC3)cc2NC(=O)c2cc3ccccc3o2)CC1`, -44.3% (inactive).

`Cc1cccc(C)c1NC(=O)C1c2ccccc2Oc2ccccc21`: the max activation is 22.9% (inactive). With `CCCCOC(=O)c1cc(-c2ccc(/C=N/n3cnnc3)o2)ccc1Cl` the figure was 9.8% [at 1.2 µM, 100% = signal doubled over neutral wells] (inactive).

Take `O=C(CNC(=O)c1ccco1)N/N=C/c1ccc(C(=O)O)cc1`: the max activation was 52.9% [at 11 µM, 100% = signal doubled over neutral wells] (inactive). Turning to `O=C(c1ccc2c(c1)OCO2)N1CCc2ccccc2C1`, the max activation is 14.5% (inactive). For the molecule `O=C(CCN1CCOCC1)c1ccc(N2CCCCC2)cc1`, the max activation is -35% [at 3.8 µM, 100% = signal doubled over neutral wells] (inactive). In the case of `CC(C)Oc1ccc(C(=O)CCN2CCOCC2)cc1`, the max activation is -16% (inactive). The same measure for `CC(=O)NC1C(=O)N(CCN2CCOCC2)c2ccc(Br)cc21` (centres undefined): -15.1% [at 3.8 µM, 100% = signal doubled over neutral wells] (inactive); for `CC1(c2ccc(OC(F)F)cc2)NC(=O)N(CC(=O)Nc2cccc(S(N)(=O)=O)c2)C1=O` (centres undefined): -16.7% (inactive). As to `C=CCN(CC=C)S(=O)(=O)c1ccc(C(=O)Nc2sc3c(c2C(N)=O)CCCCC3)cc1`, the max activation was -33.8% [at 3.8 µM, 100% = signal doubled over neutral wells] (inactive).

On to `C[C@H](O)[C@@H]1CN2CCc3ccc(-c4ccc5c(c4)OCO5)cc3[C@@H]2C[C@@H]1N(C)C(=O)c1cccc(Cl)c1`, for which the max activation was 18.9% [at 0.42 µM, 100% = signal doubled over neutral wells] (inactive). `CC(C(=O)N1CCC(C(N)=O)CC1)N(c1ccc(Oc2ccccc2)cc1)S(C)(=O)=O` (centres undefined): the max activation was 28.2% [at 0.42 µM, 100% = signal doubled over neutral wells] (inactive).

`COc1ccc(CCNC(=O)CCc2ccccc2)cc1OC`: the max activation was -19.6% [at 0.42 µM, 100% = signal doubled over neutral wells] (inactive). As for `COc1ccc(CCNC(=O)CCc2ccccc2O)cc1OC`, the max activation is -17.8% [at 0.005 µM, 100% = signal doubled over neutral wells] (inactive). The same measure for `CC(=O)NCCNC(=O)CNC(=O)c1ccc(Cl)cc1`: -16.4% [at 0.0016 µM, 100% = signal doubled over neutral wells] (inactive); for `CCNc1nc(NC(C)CC)nc(ON=C(C)C)n1` (centres undefined): 31.8% (inactive). With `COc1cccc2cc(-c3cc(=O)oc4cc(C)c(O)cc34)oc12` the figure was 15.9% [at 3.8 µM, 100% = signal doubled over neutral wells] (inactive). For `COCCN(CCOC)Cc1cc(=O)oc2cc(C)c(C)cc12`, the max activation is -22.4% [at 0.046 µM, 100% = signal doubled over neutral wells] (inactive). With `O=C(NCCN1CCN(C(=O)c2ccccc2Cl)CC1)C(=O)NCc1ccccc1` the figure was 23.3% [at 0.005 µM, 100% = signal doubled over neutral wells] (inactive); with `CC(O)c1nc2ccc(Cc3ccc4nc(C(C)O)[nH]c4c3)cc2[nH]1` (centres undefined), -15% [at 0.0016 µM, 100% = signal doubled over neutral wells] (inactive); with `CCNc1nc(NC(C)C)nc(N(C)C#N)n1`, 18.9% (inactive). As to `COc1ccc(/C=N/NC(=O)c2cc(-c3ccc4c(c3)OCO4)n[nH]2)cc1OC`, the max activation was 26.5% [at 3.8 µM, 100% = signal doubled over neutral wells] (inactive).

`O=C(NN=C1CCCC1)c1cc(-c2ccccc2)n[nH]1`: the max activation is -11.9% [at 1.2 µM, 100% = signal doubled over neutral wells] (inactive).
